Many of the other results were omitted from the sample, so hits are more common in it than they were.
Shiga inhibitor: Shiga toxin inhibition; Vero cells, Shiga toxin protein synthesis inhibition reporter; hit rate 9.2% among 290,000; AID 2315; inhibition, % at 38.7 µM; in the data active means inhibition mostly above about 28%, no sharp cut-off; inactive means mostly below about 43%
Marburg entry inh: inhibitors of Marburg virus binding or cell entry; Potency, µM (doses to about 37.8 µM), usual class: inhibitors; Marburg virus pseudotyped entry inhibition, cell reporter; hit rate 1.8% among 300,000; calls by dose curve; tested in HEK293 cells
LASV entry inh: Lassa virus entry inhibition; Lassa virus pseudotype entry inhibition, cell reporter; Potency, µM (titrated, usually from 37.9 µM), hits mostly inhibitors; hit rate 1.2% among 300,000; calls by dose curve; tested in HEK293 cells; further: nearly all actives have a fitted effect of over 50% in size
Cycloheximide cs: counter-screen hit for Shiga toxin inhibitors, cycloheximide | cell reporter, cycloheximide protein synthesis inhibition counterscreen | max response, % | hit rate 12% among 300,000; in the data active means max response mostly above about 13%, no sharp cut-off; inactive means mostly below about 14%; further: read at 38.3 µM for the half of the compounds with a filed dose
AMA1-RON2 inh: disrupts binding of P. falciparum AMA1 to RON2 | AlphaScreen AMA1-biotinylated RON2 peptide binding | Potency, µM (doses to about 58.2 µM), most hits filed as inhibitors | hit rate 0.2% among 360,000 | AID 720542; active means well fitted inhibition curve with a large enough effect; inconclusive means small, poorly fitted or top-dose-only effect; inactive means no such curve, though single readings can be large or run the other way; further: nearly all actives have a fitted effect of over 45% in size
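AMA1 (3D7) with his tag at 25 nM final met compounds first, then biotinylated RON2 peptide at 25 nM; detection used donor plus acceptor beads, 10 µg/mL apiece, read by AlphaScreen after 30 min at room temperature.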
A number is an active result; i = inactive; ? = inconclusive; nt = no result given; ! = not active in a repeat; [ ] = remark or other dose.

SMILES	Shiga inhibitor	Marburg entry inh	LASV entry inh	Cycloheximide cs	AMA1-RON2 inh
O=C(CSc1nnc(-c2ccccc2)o1)NCC1CCCCC1	i	i	i	i	i
Cc1nc2cc(-c3cccs3)nn2c(NCC(C)(C)CN(C)C)c1C	i	i	i	i	i
N#CCC(=O)Nc1nc(-c2ccc3c(c2)OCCO3)cs1	55.7	nt	nt	32.2	i
O=C(NCCC[N+]1=CC=N[C@H]1c1ccccc1)N1CCCc2nc(-c3ccc(Br)cc3)ccc21	nt	i	nt	nt	nt
Cc1ccc(C(=O)NCC(c2ccco2)S(=O)(=O)c2ccccc2)cc1C (stereo unspecified)	nt	nt	i	nt	nt
O=C(N/N=C/c1c[nH]c2ccccc12)c1ccccc1Cl	i	i	i	26	i
CC1CCc2sc(C(=O)NN=C3CCCC3)cc2C1 (stereo unspecified)	nt	nt	nt	nt	i
CCOC(=O)c1ccc(NC(=O)C2(c3ccc(OC)cc3)CCCC2)cc1	i	?	11µM	i	i
Cc1ccc(NC(=O)Cn2nnc(C(=O)Nc3ccc(C)c(C)c3)c2N)cc1	i	i	?	15	i
COc1ccccc1N(C(=O)c1snc(C(N)=O)c1N)C(C(=O)NC1CCCCC1)c1cccc(OC)c1OC (stereo unspecified)	i	?	?	i	i
COc1ccc(C(=O)N/N=C(\C)CC(=O)Nc2ccccn2)cc1OC	i	?	i	i	i
O=C(CSc1nncs1)NC(=O)Nc1ccc2c(c1)OCCO2	59	nt	nt	45	i
C[C@@H]1CN([C@H](C)CO)S(=O)(=O)c2ccc(C3=CCCCC3)cc2O[C@H]1CN(C)C(=O)Cc1cccnc1	nt	nt	nt	nt	i
CSc1nc(NC(C)=O)nc(C)c1Cl	i	i	i	i	i
COc1ccc(C(Nc2ccccc2)P(=O)(Oc2ccccc2)Oc2ccccc2)cc1 (stereo unspecified)	56	i	i	28	i
CCC(=O)N1c2ccccc2CC1C(=O)NCCN1CCN(c2cccc(C(F)(F)F)c2)CC1 (stereo unspecified)	nt	nt	i	nt	nt
CN1CCc2cccc3c2C1Cc1ccc(O)c(O)c1-3 (stereo unspecified)	i	15.8µM!	i	i	?
CC(C)CCNC(=O)c1ccc(Cn2c(=O)c3cccn3c3cccnc32)cc1	nt	nt	i	nt	nt
O=C(CCNC(=O)c1ccc([N+](=O)[O-])cc1)Nc1ccc(S(=O)(=O)N2CCOCC2)cc1	nt	i	i	nt	i
C[C@@H]1C(=O)N(C)C(=O)c2nc[nH]c21	nt	i	nt	nt	nt
CC(=O)c1c(C)oc2ccc(OCc3ccccc3)cc12	63	nt	nt	31	i
O=C(/C=C/C=C/c1ccccc1)CC1(O)C(=O)Nc2ccccc21 (stereo unspecified)	i	i	?	19	i
C=C(C)COc1ccc(-c2[nH]ncc2Oc2ccc(OC)cc2)c(O)c1	i	nt	nt	22	i
N/C(=N\OC(=O)CN1C(=O)c2ccccc2C1=O)c1ccc(Cl)cc1	i	nt	nt	i	i
Cc1ccc(NC(=O)c2ccc(F)cc2F)cc1NS(C)(=O)=O	61	nt	nt	i	i
SMILES	Shiga inhibitor	Marburg entry inh	LASV entry inh	Cycloheximide cs	AMA1-RON2 inh
CCOc1ccc(S(=O)(=O)N2CCN(CC(O)COc3cccc([N+](=O)[O-])c3)CC2)cc1 (stereo unspecified)	i	?	i	i	i
CCc1cccc(NC(=O)CSc2nc3ccccc3nc2N2CCCCC2)c1	i	?	?	i	nt
Cc1cccc(C)c1NC(=O)C1C(c2ccccc2)=Nc2ccccc2N1C(=O)c1cnccn1 (stereo unspecified)	nt	nt	nt	nt	i
Cc1ccc(-c2ccc(/C=N/NC(N)=S)o2)cc1	58	?	?	28	i
NNC(=O)c1n[nH]c2c1CC(C1CCCCC1)CC2 (stereo unspecified)	nt	nt	nt	nt	i
O=C(CN1CCN(S(=O)(=O)c2ccc(Br)cc2)CC1)N/N=C/c1ccc(Cl)c([N+](=O)[O-])c1	i	14.6µM	?	i	i[2.32 µM]
Cc1cc(F)ccc1NS(=O)(=O)c1cccc2nsnc12	i	i	i	i	i
Cc1cc(C)n(-c2nc3ccccc3c(=O)n2OCC(=O)OCc2ccccc2)n1	i	?	?	14.6	i
COc1ccc2c(Sc3ccccc3)c(C(=O)N3CCC(C)CC3)[nH]c2c1	nt	i	i	nt	nt
Cc1sc2nc(CN3CCCCC3)nc(Cl)c2c1C	i	i	?	15	i
Cc1cc(C)nc(N/N=C/c2ccccc2OCc2ccc([N+](=O)[O-])cc2)n1	59	?	i	i	i
CCC(=O)Nc1cccc(-c2nc3ccc(C)cc3o2)c1	125.2	?	i	51.8	i
NS(=O)(=O)c1ccc(NC(=O)CSc2nc(Nc3ccccc3)nc(N3CCOCC3)n2)cc1	i	?	i	i	i
CCCC1(C)NC(=O)c2ccccc2O1 (stereo unspecified)	i	i	i	i	i
CC[n+]1c(/C=C/C=C2/N(C)c3ccccc3C2(C)C)sc2ccccc21	nt	0.92µM	1.3µM	nt	nt
CN=c1scc(C)n1/N=C/c1ccc(O)c(O)c1O	i	?	i	i	?
Cc1ccc(-c2nnc(Nc3ccc(OCC(N)=O)cc3)c3ccccc23)cc1S(=O)(=O)N(C)C	nt	nt	i	nt	nt
CCOC(=O)CC(NC(=O)CCc1c(C)nc2c(c1C)c(=O)n(C)c(=O)n2C)c1ccc(OCC)c(OC)c1 (stereo unspecified)	nt	i	i	nt	nt
Cc1ccc(OCc2nc(-c3ccccn3)no2)c(Br)c1	i	?	?	i	i
O=C(c1cc(-c2ccc(Br)cc2)on1)N1CCOCC1	59	?	2.5µM	21	i
Cc1ccc(NC(=O)CSc2nc3ccccc3c3nc(CCc4c(C)n[nH]c4C)nn23)c(C)c1	nt	nt	i	nt	nt

High-throughput results from PubChem.
